JMJD2A Tudor inh: JMJD2A Tudor domain (human) inhibition. AID 504339. Potency, µM (titrated, usually from 114 µM), for inactives: at the highest dose activity change, negative = inhibition, most hits filed as inhibitors. AlphaScreen JMJD2A-Tudor / H3K4me3 peptide binding. O75164. 390,000 compounds, 4.4% hits; note: potency is the fitted concentration of half-maximal effect; % is set by controls: 0 for no effect and ±100 for the full control effect; nearly all actives have a fitted effect of over 50% in size
BAZ2B inh: blocks human BAZ2B; Q9UIF8; 360,000 compounds, 4.4% hits; AlphaScreen BAZ2B-H3K14Ac peptide displacement; Potency, µM (highest dose often 114 µM), inactives show top-dose activity change, negative = inhibition, actives largely listed as inhibitors; AID 504333; note: potency is the fitted concentration of half-maximal effect; % is set by controls: 0 for no effect and ±100 for the full control effect; nearly all actives have a fitted effect of over 60% in size
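Multi-concentration screen (max 110 uM) measuring displacement of acetylated histone H3 peptide from BAZ2B by AlphaScreen, using 50 nM protein, 50 nM peptide and 10 ug/mL streptavidin donor plus Ni-chelate acceptor beads.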
PI5P4Ka inh: PI5P4K alpha (human) kinase inhibition; PI5P4Kalpha enzyme, ADP-Glo luminescence, 60 min; stronger effect = lower value; max response, %; 330,000 compounds, 1.2% hits; active = max response of -50% or lower; inconclusive = between -30% and -50%; inactive = -30% or higher; note: value at the top dose of about 77 µM; % is set by controls: 0 for no effect and ±100 for the full control effect
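Compounds were pin-transferred onto PI5P4Kalpha and substrate in HEPES pH 7.4 buffer with EGTA, CHAPS and 5% DMSO. ATP (5 microM final) started the reaction, which ran 60 minutes at room temperature before ADP-Glo detection.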
GCN5L2 inh: GCN5L2 (KAT2A) acetyltransferase inhibition. GCN5L2 HAT assay, ThioGlo1 CoA-SH fluorescence. Potency, µM (top dose mostly 58.9 µM), for the others: at the highest dose activity change, negative = inhibition, most hits filed as inhibitors. 390,000 compounds, 0.21% hits. AID 504327; note: potency is the fitted concentration of half-maximal effect; % is set by controls: 0 for no effect and ±100 for the full control effect
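Titration-based screen in which CoA formation is detected via maleimide probe ThioGlo1 (50uM) turning fluorescent on thiol reaction; substrates H3(1-25) 75uM and acetyl-CoA 70uM, GCN5L2 20nM, 20 min incubation at room temperature.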
PLK1 PBD block: blocks phosphopeptide binding to human PLK1 polo-box domain | AID 720504 | Potency, µM, for inactives: max response, negative = inhibition, usual class: inhibitors | 360,000 compounds, 2.8% hits | Plk1 PBD binding of FITC phosphopeptide, fluorescence polarization; note: potency is the fitted concentration of half-maximal effect; series mostly up to about 57 µM; % is set by controls: 0 for no effect and ±100 for the full control effect; nearly all actives have a fitted effect of over 65% in size
Target sequence (P53350 whole entry, looked up, the tested form may be a part): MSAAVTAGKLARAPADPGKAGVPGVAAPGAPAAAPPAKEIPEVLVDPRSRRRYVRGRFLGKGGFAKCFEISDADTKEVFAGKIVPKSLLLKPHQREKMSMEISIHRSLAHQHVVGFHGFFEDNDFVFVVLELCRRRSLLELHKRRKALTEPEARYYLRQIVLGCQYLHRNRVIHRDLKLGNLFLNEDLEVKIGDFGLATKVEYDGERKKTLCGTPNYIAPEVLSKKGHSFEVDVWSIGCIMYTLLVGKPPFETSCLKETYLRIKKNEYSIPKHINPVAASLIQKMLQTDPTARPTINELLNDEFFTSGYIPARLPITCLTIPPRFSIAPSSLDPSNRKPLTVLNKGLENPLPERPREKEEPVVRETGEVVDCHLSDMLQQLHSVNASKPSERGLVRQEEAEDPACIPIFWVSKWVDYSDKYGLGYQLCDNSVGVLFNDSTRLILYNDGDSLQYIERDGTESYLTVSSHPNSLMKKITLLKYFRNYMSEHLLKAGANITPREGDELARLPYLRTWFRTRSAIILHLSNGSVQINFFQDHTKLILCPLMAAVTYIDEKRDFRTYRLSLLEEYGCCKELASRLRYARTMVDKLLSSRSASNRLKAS
HP1b binding inh: HP1-beta chromodomain-methylated histone interaction inhibition; AlphaScreen HP1-beta / biotin-H3K9me3 peptide binding; Potency, µM (doses to about 114 µM), inactives show top-dose activity change, negative = inhibition, most hits filed as inhibitors; 390,000 compounds, 0.56% hits; AID 540317; note: potency is the fitted concentration of half-maximal effect; nearly all actives have a fitted effect of over 70% in size
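Compound inhibition of the preformed complex between 50 nM HP1-beta and 50 nM biotinylated H3K9me3 peptide was read by AlphaScreen. Buffer was PBS pH 7.4 with 0.01% Tween-20. Incubations ran 30 min at room temperature, with 10 ug/mL donor/acceptor beads.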
* = called active by the depositor; [ ] = another dose, or the depositor's remark. Most compounds without a hit are left out; they make up all but 7% or so of the library. Unless noted, calls come from the whole dose curve; as a rule, active = well fitted curve in the direction sought with a large enough effect; inconclusive = small, poorly fitted or top-dose-only effect, or another doubt; inactive = no such curve, though single readings can be large; an effect the other way counts as inactive or inconclusive.

Results for CN(C)c1ccc(C(CNC(=O)c2ccc(C(C)(C)C)cc2)N2CCOCC2)cc1 (centres undefined) ?
JMJD2A Tudor inh: inconclusive; BAZ2B inh: 35µM*; GCN5L2 inh: -7%; HP1b binding inh: -10%

How did O=C(CCc1ccc(Oc2cc([N+](=O)[O-])cc([N+](=O)[O-])c2)cc1)NC1CCCC1 do in these assays?
JMJD2A Tudor inh: -24%; BAZ2B inh: -1%; PI5P4Ka inh: 4; GCN5L2 inh: -9%; PLK1 PBD block: -4%; HP1b binding inh: 8%

Results for O=C1CSC(=S)N1Cc1cccnc1 ?
JMJD2A Tudor inh: inconclusive; BAZ2B inh: 40µM*; PI5P4Ka inh: -18; GCN5L2 inh: -3%; PLK1 PBD block: inconclusive; HP1b binding inh: inconclusive

What do the screens show for `Cc1cn(C2OC(COC(=O)c3ccccc3)C(OC(=O)c3ccccc3)C2OC(=O)c2ccccc2)c(=O)[nH]c1=O` (centres undefined)?
JMJD2A Tudor inh: -28%; BAZ2B inh: -4%; GCN5L2 inh: -5%; PLK1 PBD block: -11%; HP1b binding inh: 11%

What do the screens show for `O=C(Nc1cc(S(=O)(=O)N2CCCCCC2)ccc1OCC(F)(F)F)c1cnccn1`?
JMJD2A Tudor inh: 6%; BAZ2B inh: 9%; PI5P4Ka inh: 5; GCN5L2 inh: 0%; PLK1 PBD block: 4%; HP1b binding inh: 13%

Results for O=C(Nc1ccc(N2CCOCC2)cc1)Nc1ccc2nc(-c3ccco3)c(-c3ccco3)nc2c1 ?
JMJD2A Tudor inh: inconclusive; BAZ2B inh: 5%; GCN5L2 inh: -13%; PLK1 PBD block: inconclusive; HP1b binding inh: -17%

How did Cc1nc(C(=O)NNC(=O)c2ccc(Cl)cc2)cs1 do in these assays?
JMJD2A Tudor inh: -10%; BAZ2B inh: 1%; PI5P4Ka inh: -2; GCN5L2 inh: 0%; PLK1 PBD block: -2%; HP1b binding inh: 24%

What do the screens show for `C=CCC(C)(NCc1ccccc1)c1ccco1` (centres undefined)?
JMJD2A Tudor inh: 2µM*; BAZ2B inh: 50µM*; PI5P4Ka inh: -1; GCN5L2 inh: 2%; PLK1 PBD block: -3%; HP1b binding inh: inconclusive

How did Cc1noc(C)c1NC(=O)N(C)C[C@@H]1Oc2c(NC(=O)c3ccncc3)cccc2C(=O)N([C@H](C)CO)C[C@@H]1C do in these assays?
JMJD2A Tudor inh: 35µM*; PI5P4Ka inh: inconclusive; GCN5L2 inh: -4%; PLK1 PBD block: -24%; HP1b binding inh: 4%

What do the screens show for `Cc1ccc(-c2nnc(SCc3ccc(C#N)cc3)n2Cc2ccco2)cc1`?
JMJD2A Tudor inh: 79µM*; BAZ2B inh: -35%; GCN5L2 inh: -4%; PLK1 PBD block: -9%; HP1b binding inh: 7%

Results for Cc1nn2c(=O)cc(COC(=O)c3ccco3)nc2s1 ?
JMJD2A Tudor inh: -8%; BAZ2B inh: -15%; GCN5L2 inh: 2%; HP1b binding inh: -6%

How did O=C(c1cccs1)N1CCN(CCCc2ccccc2)CC1 do in these assays?
JMJD2A Tudor inh: 3.2µM*; BAZ2B inh: 79µM*; GCN5L2 inh: 0%; PLK1 PBD block: 3%; HP1b binding inh: 45µM*

Results for CCCCC(=O)NC(c1ccc(Cl)cc1Cl)c1ccc2cccnc2c1O (centres undefined) ?
JMJD2A Tudor inh: inconclusive; BAZ2B inh: inconclusive; PI5P4Ka inh: inconclusive; GCN5L2 inh: 3%; PLK1 PBD block: 3.4µM*; HP1b binding inh: 28%

Results for Cc1c(Cl)cccc1N1CCn2c1nc1c2c(=O)n(CC(=O)O)c(=O)n1C ?
JMJD2A Tudor inh: -9%; BAZ2B inh: -17%; GCN5L2 inh: 0%; HP1b binding inh: 25%

Results for CCOc1cc(/C=C2/C(=O)ON=C2C)ccc1OCc1ccc(F)cc1 ?
JMJD2A Tudor inh: 5%; BAZ2B inh: -24%; GCN5L2 inh: -1%; PLK1 PBD block: inconclusive; HP1b binding inh: 10%

Results for Fc1ccc(-n2cc(-c3ccccc3)c3c(=S)nc[nH]c32)cc1 ?
JMJD2A Tudor inh: inconclusive; BAZ2B inh: inconclusive; PI5P4Ka inh: inconclusive; GCN5L2 inh: -8%; PLK1 PBD block: inconclusive; HP1b binding inh: -9%[57 µM]

Compound activity from PubChem.
